Experimental data published in the supplement of paper PMC12636033.
± gives the standard deviation of the averaged measurements. The full ranking holds about 33,000 sequences; the median of “E-score (rank enrichment, -0.5 to 0.5)” is about -0.0043, and the highest 2% start at about 0.24. The sample holds the highest values, similar sequences and a random draw of the others, so the mix is not that of the screen.

These sequences were tested on 2Sp-muMax20 (muMax20 with two 2,6-bis(methyl)pyridine Cys staples) (assay: PBM 8-mer E-score (E-score (rank enrichment, -0.5 to 0.5)); higher = stronger preferential binding).
Procedure: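 Protein binding microarray (universal PBM chip covering all 10-mers in fixed probe flanks) with chemically synthesized human Max(13-93) bHLH-LZ analogs (not full-length Max) bearing noncanonical residues (hArg, Tha, Aib, Nle at 65) and aromatic Cys staples. Read-out per 8-mer (and its reverse complement): E-score (rank-based enrichment, -0.5 to 0.5) and Z-score of median probe intensity.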

| Sequence | PBM 8-mer E-score |
| --- | --- |
| CTACAAGC | -0.0442 ± 0.059 |
| CATCACAC | 0.118 ± 0.035 |
| TATAGTGA | 0.249 ± 0.048 |
| CAAGCCAC | -0.143 ± 0.044 |
| GCACGCGA | 0.0689 ± 0.0054 |
| AACCCCGA | 0.0376 ± 0.019 |
| CATGCTTA | 0.223 ± 0.018 |
| ATTTGAAA | 0.168 ± 0.12 |
| GTCTCTCA | -0.0452 ± 0.0099 |
| AATGCGTA | 0.186 ± 0.021 |
| CACGGCTA | -0.249 ± 0.073 |
| CACGCGCA | 0.0178 ± 0.093 |
| CCCACCAA | 0.127 ± 0.019 |
| CACGCGCG | 0.261 ± 0.051 |
| ATAACACC | 0.0871 ± 0.057 |
| AGCAAGAT | -0.0742 ± 0.058 |
| AATCACGT | 0.254 ± 0.024 |
| GAATAATA | 0.0134 ± 0.025 |
| ACCACTTC | 0.0215 ± 0.0022 |
| ATATTAGG | 0.297 ± 0.029 |
| AAGGCGAG | -0.114 ± 0.11 |
| AAATAGGC | 0.0753 ± 0.026 |

| Sequence | PBM 8-mer E-score |
| --- | --- |
| ACGTGTCG | 0.18 ± 0.033 |
| GGATTCTA | 0.0681 ± 0.064 |
| ACAAACGC | -0.0614 ± 0.035 |
| GATTGGGC | -0.0399 ± 0.037 |
| ATAATACG | 0.177 ± 0.032 |
| ACCTCGTC | -0.0184 ± 0.011 |
| TGAACGAA | 0.0338 ± 0.048 |
| CTCCCAAA | 0.143 ± 0.084 |
| AAAGTATA | 0.236 ± 0.03 |
| CACGTGGG | 0.436 ± 0.0081 |
| ACTGGCTC | -0.126 ± 0.031 |
| CGCGGGAA | 0.0597 ± 0.013 |
| CGTGGGTA | 0.0577 ± 0.045 |
| CTATATCA | 0.24 ± 0.0079 |
| GAACATAA | 0.0635 ± 0.079 |
| CTTATCGA | 0.0942 ± 0.054 |
| GACGTGGC | 0.0114 ± 0.026 |
| AACGTCCA | -0.012 ± 0.044 |
| GCGACCCA | -0.125 ± 0.0022 |
| CACAAATC | 0.052 ± 0.071 |
| CCGTTACC | -0.0555 ± 0.027 |
| CATTATAG | 0.0091 ± 0.076 |

| Sequence | PBM 8-mer E-score |
| --- | --- |
| ACCCTATA | -0.0592 ± 0.015 |
| CTAATATA | 0.1721 ± 0.00093 |
| CACGTGAA | 0.392 ± 0.022 |
| GGGTGGGA | 0.297 ± 0.0041 |
| GCCCCATA | 0.29 ± 0.019 |
| CACCTGAC | 0.0247 ± 0.0091 |
| CATAATAG | 0.237 ± 0.028 |
| CTGTATAA | 0.19 ± 0.035 |
| GTTATATA | 0.264 ± 0.022 |
| ACGCTTCA | 0.0519 ± 0.091 |
| GATCAGAA | -0.0464 ± 0.015 |
| CCAAGCAC | 0.235 ± 0.038 |
| GAGAGACA | -0.174 ± 0.03 |
| AAGCCAGT | -0.0999 ± 0.034 |
| CATGGGGA | 0.124 ± 0.043 |
| TGTATAAA | 0.254 ± 0.018 |
| ACAAGTCA | 0.0779 ± 0.031 |
| CTATTTCA | 0.126 ± 0.099 |
| GCTGATTA | 0.273 ± 0.011 |
| GAACAAAC | 0.046 ± 0.051 |
| CATGGGTA | 0.072 ± 0.066 |
| AATGTGGG | 0.246 ± 0.00061 |

| Sequence | PBM 8-mer E-score |
| --- | --- |
| TAAGAGCA | 0.145 ± 0.072 |
| CGTGGGGA | 0.1018 ± 0.00016 |
| CCCTAAAG | 0.134 ± 0.057 |
| AACATAGG | 0.0986 ± 0.084 |
| AGTGGAAA | 0.185 ± 0.0052 |
| ACATCATC | 0.047 ± 0.02 |
| GTACCAAC | -0.0554 ± 0.078 |
| ATGACTTA | 0.0917 ± 0.049 |
| GGTGAAAA | -0.00809 ± 0.034 |
| TCACCACA | 0.209 ± 0.055 |
| CAGTCATG | 0.0672 ± 0.14 |
| AGACCGAG | -0.0567 ± 0.059 |
| AACGTGAC | 0.147 ± 0.045 |
| CAAAAGGC | 0.0445 ± 0.053 |
| ATAATCTA | 0.141 ± 0.07 |
| CCTGGATA | -0.0904 ± 0.0036 |
| AGGAGAGA | -0.134 ± 0.081 |
| AATCAGCC | 0.0385 ± 0.041 |
| CGAGCGAA | 0.0234 ± 0.064 |
| CATGCGCA | 0.109 ± 0.18 |
| CATGCTCG | 0.116 ± 0.052 |
| GCCCGCCA | -0.0439 ± 0.026 |

| Sequence | PBM 8-mer E-score |
| --- | --- |
| ATGTATAA | 0.277 ± 0.046 |
| CGCTCCGC | -0.154 ± 0.17 |
| AGCTAGAC | -0.14 ± 0.029 |
| CACATTAC | 0.2476 ± 0.0022 |
| ATATATTA | 0.264 ± 0.012 |
| AGCCTTTG | -0.0519 ± 0.04 |
| ACCCACCC | 0.424 ± 0.043 |
| ACCCCACT | 0.183 ± 0.027 |
| ATCCCCCA | -0.224 ± 0.14 |
| CGACGAGA | -0.147 ± 0.078 |
| AACTACTA | 0.144 ± 0.025 |
| ATAACAAG | 0.221 ± 0.044 |
| TGTACACA | 0.283 ± 0.012 |
| AAGGCATT | -0.0085 ± 0.05 |
| CTTATCAC | 0.00992 ± 0.026 |
| CTCCCCAC | 0.278 ± 0.015 |
| ATAGTAAA | 0.274 ± 0.033 |
| CCATAGCA | 0.135 ± 0.0028 |
| CGCCTCCC | 0.00831 ± 0.026 |
| GTGTATAA | 0.103 ± 0.024 |
| CTCCATCA | 0.0787 ± 0.11 |
| GAAATAAC | -0.1 ± 0.05 |
